SMARCA2 act: SMARCA2 function activation, primary screen; MG213 cells, MMTV-luciferase reporter, dexamethasone, overnight; activation, % at 9.1 µM; 1% of 370,000 active; in the data active = activation above about 7.8%;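 note: 0% = vehicle wells and 100% = reference activator wells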
Jurkat NFkB inh: inhibitors of the PMA/ionomycin-induced NF-kB reporter in Jurkat cells | PMA/ionomycin-induced NF-kB luciferase reporter, luminescence | 0.53% of 330,000 active | inhibition, % at 4 µM; in the data active = inhibition above about 50%
697 NFkB inh: lowers PMA/ionomycin-induced NF-kB signal in 697 B cells; 697 B-cell NF-kB luciferase reporter, 16 h; inhibition, % at 4 µM; 0.33% of 330,000 active; in the data active = inhibition above about 35%
esBAF inh: inhibitors of esBAF chromatin remodeling in mouse ES cells; Bmi1-luciferase knock-in reporter, 24 h; 100% = twice the neutral-well signal; reporter increase, % at 12.5 µM; 2% of 350,000 active; in the data active = activation above about 40%;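 note: 0% = median of the plate's neutral control wells and 100% = double that signal; a rise in the Bmi1 reporter signal indicates esBAF inhibition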
Gli-Sufu antag: antagonists of Gli-Sufu signaling; Sufu-KO-LIGHT fibroblasts, Gli luciferase reporter luminescence; inhibition, % at 5 µM; 0.74% of 340,000 active;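 active = inhibition above about 55%, limit read from the data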;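 note: 0% = DMSO-treated cells and 100% = wells with medium but no cells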
Gli antag conf: Gli-SUFU antagonism confirmation, single concentration. inhibition, % at 5 µM. shares compounds with Gli-Sufu antag. Sufu-KO-LIGHT cells, Gli luciferase reporter, luminescence. 40% of 2,500 active. AID 602428;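 active = mean inhibition at 5 µM reaching about 45%, limit read from the data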;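 note: plate controls were DMSO-treated cells for no effect and wells lacking cells for full effect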
Gli cytotox: cytotoxicity counter-screen for Gli-SUFU antagonists; Sufu-KO-LIGHT cells cytotoxicity, ATP luminescence; 32% of 2,500 active; cytotoxicity, % at 5 µM; shares compounds with Gli-Sufu antag;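 active = mean cytotoxicity at 5 µM above about 25%, limit read from the data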;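 note: cells exposed to compound overnight for roughly 16 to 18 hours; plate controls were DMSO wells with cells for no effect and medium without cells for full effect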
Wnt3a cs: counter-screen for Gli-SUFU antagonists: Wnt3a reporter inhibition. shares compounds with Gli-Sufu antag. Wnt-LIGHT cells, Wnt3a-driven luciferase reporter, luminescence. inhibition, % at 6.25 µM. 20% of 2,500 active;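 active = mean inhibition above about 25%, limit read from the data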
Active calls of the source: *; / = not tested or not shown. Shown are actives, neighbours in structure and some others; about 3.3% of the full set was active somewhere.

SMILES	SMARCA2 act	Jurkat NFkB inh	697 NFkB inh	esBAF inh	Gli-Sufu antag	Gli antag conf	Gli cytotox	Wnt3a cs
Cc1ccc(NC(=O)c2ccccc2F)nc1	4	-110	-82	25	99*	-55	14	7
Cc1ccc(NC(=O)/C=C/c2ccco2)cc1S(=O)(=O)N1CCCCCC1	-5	6	-24	5	77*	88*	9	-23
O=C(NNC(=O)c1cc2ccccc2cc1O)NC1CCCCC1	-1	2	2	18	-8	/	/	/
COc1ccccc1-c1cn(CC[C@@H]2CC[C@@H](NC(=O)C3CCOCC3)[C@@H](CO)O2)nn1	/	/	/	3	/	/	/	/
CCOc1ccc(Br)cc1S(=O)(=O)Nc1cccc(S(=O)(=O)Nc2ccccc2C(=O)O)c1	-2	-6	2	-5	55*	20	19	-11
O=C(COc1ccccc1F)Nc1ccc2c(c1)CCC2	4	9	-6	18	-11	/	/	/
O=C(Cn1cc(C(F)(F)F)cc(Cl)c1=O)NCCc1ccc(Cl)cc1Cl	-3	10	19	/	2	/	/	/
COc1ccc(CN(C)C[C@H]2OCCCC[C@H](C)Oc3ccc(NS(=O)(=O)c4ccccc4)cc3C(=O)N([C@@H](C)CO)C[C@H]2C)cc1	/	/	/	1	/	/	/	/
CCC(C)[C@H](NC(=O)N1CC(=O)Nc2ccccc21)C(=O)Nc1nccs1 (stereo not given in full)	-2	-1	-2	4	60*	13	26*	-9
Cc1cc(N2CCCCCC2)nc(-c2ccccc2O)n1	-2	1	-1	-11	85*	20	15	-16
CCC(C)(C)c1ccc(Oc2ccc(N)cc2)cc1	-11	/	/	-82	74*	83*	31*	105*
CSc1ccc(/C=N/NC(=O)c2ccc(C)c(C)c2)cc1	0	-13	1	/	-9	/	/	/
CO[C@H]1CN(C)C(=O)c2ccc(NS(C)(=O)=O)cc2OC[C@@H](C)N(C(=O)C2CCCCC2)C[C@@H]1C	/	/	/	2	/	/	/	/
CC1=Nc2cc(C(=O)NCCCOC(C)C)ccc2Sc2ccccc21	-1	24	-1	/	-7	/	/	/
C=CCCN(C(CC(C)C)C(=O)OC)S(=O)(=O)c1cc(Br)ccc1Br (stereo not given)	0	10	18	-7	51	19	22	16
O=C(Nc1ccc(Oc2ccccc2)nc1)C1CCN(Cc2ccccc2)CC1	-2	7	6	-8	65*	17	3	-13
C[C@@H]1CCCCO[C@@H](CN(C)C(=O)C2CCCCC2)[C@H](C)CN([C@@H](C)CO)C(=O)c2cc(NC(=O)Nc3ccc(C(F)(F)F)cc3)ccc2O1	/	/	/	19	/	/	/	/
CC1(C)CC(N2CCCC2)=CC(=[N+]2CCCCC2)C1	-4	36	33	/	82*	85*	33*	42*
COc1ccc(-c2nc3ccccc3[nH]2)cc1	5	-59	-157	/	-97	/	/	/
COc1cccc(CNC(=O)C(NS(=O)(=O)c2ccc3c(c2)CCN3C(C)=O)C(C)C)c1 (stereo not given)	-1	-6	-11	6	61*	-3	24	-31
COc1ccc(CNc2ncnc3sccc23)cc1	-5	35	0	-9	61*	48*	37*	24
O=C(Cc1ncc(C(F)(F)F)cc1Cl)NCCc1ccccn1	7.9*	11	17	/	55*	22	12	1
Cc1c(CCOC(=O)C23CC4CC(CC(C)(C4)C2)C3)sc[n+]1Cc1ccccc1	-3	3	-17	-39	55	56*	9	-49
CC1=CC(C)(C)N=C(Nc2nc(C)c3cc(C)cc(C)c3n2)N1	-2	12	-10	-19	50	26	16	-68
COc1cc(NC(c2ccccc2)c2ccccc2)cc(OC)c1OC	-6	-13	14	/	51	23	15	9
SMILES	SMARCA2 act	Jurkat NFkB inh	697 NFkB inh	esBAF inh	Gli-Sufu antag	Gli antag conf	Gli cytotox	Wnt3a cs
N#C[C@@H]1[C@H](c2ccccc2)[C@@H](CO)N1C(=O)Nc1cccc(F)c1	/	/	/	3	/	/	/	/
COc1ccc(NC(=O)c2cccs2)cc1	5	-86	-48	/	20	/	/	/
Brc1ccc(CN2CCCc3nc(-c4ccccc4)ccc32)cc1	-2	/	/	/	/	/	/	/
CCCn1c2c(c(=N)c3c1CCC3)CCCC2	-4	15	7	-45	61*	60*	19	2
CC(=O)NC1=C(Nc2ccc(N(C)C)cc2)C(=O)c2ccccc2C1=O	8	-128	-185	-74	-59	/	/	/
Cc1ccc(S(=O)(=O)N(C)C[C@@H]2Oc3c(NC(=O)C4CCOCC4)cccc3C(=O)N([C@@H](C)CO)C[C@H]2C)cc1	/	/	/	-2	/	/	/	/
Cc1c(F)cccc1NS(=O)(=O)c1ccc2c(c1)n(C)c(=O)c(=O)n2C	2	-2	11	-5	53	7	9	-21
CC(C)(CC(=O)O)CC(=O)N1CCN(c2nc3ccc(Cl)cc3s2)CC1	/	-21	-8	13	-3	/	/	/
O=C(c1ccc(Cl)cc1)N1CCN(c2ccnc3cc(Cl)ccc23)CC1	-1	/	/	/	67*	69*	18	4
CCn1c(=O)n(CC)c2cc(N3CCCC3)c(NC(=O)c3ccc(C)c([N+](=O)[O-])c3)cc21	-2	2	4	-2	51	53*	35*	7
O=C1/C(=C/c2ccccc2)SC(=S)N1CCCC(=O)N1CCCCC1CCO (stereo not given)	-1	12	-18	-4	59*	25	2	-4
O=C(CN(C(=O)CCC(=O)Nc1nccs1)c1cccc(C(F)(F)F)c1)NCC1CCCO1 (stereo not given)	2	-3	5	-3	56*	17	26*	-26
O=C(O)C1C2C=CC(C2)C1C(=O)Nc1ccc2c(c1)OCCO2 (stereo not given)	/	21	-31	-12	60*	16	20	54*
C[C@@H]1CN([C@@H](C)CO)C(=O)c2cc(NC(=O)Nc3ccc(C(F)(F)F)cc3)ccc2O[C@@H](C)CCCCO[C@H]1CN(C)Cc1ccccc1	/	/	/	-7	/	/	/	/
O=C(CCc1nc2sc3c(c2c(=O)[nH]1)CCCC3)Nc1cccc(Cl)c1	0	-3	-1	/	70*	27	6	-11
